# Tests used:
# Test in all cases: DAPPL (digital affinity profiling via proximity ligation, sequencing); 10 mM Tris-HCl pH 7.5, 50 mM NaCl, 1 mM DTT, 4% glycerol, room temperature, 30 min; GST-TFs on glutathione beads, 16-mer random dsDNA library, 0.1% formaldehyde crosslink after washing; high values mean tight binding
# FEV = molecular target: T1, FEV (Homo sapiens, UniProt Q99581 1-238); settings: protein: recombinant; tags: N-terminal GST; dsDNA, one strand shown
# T1 sequence: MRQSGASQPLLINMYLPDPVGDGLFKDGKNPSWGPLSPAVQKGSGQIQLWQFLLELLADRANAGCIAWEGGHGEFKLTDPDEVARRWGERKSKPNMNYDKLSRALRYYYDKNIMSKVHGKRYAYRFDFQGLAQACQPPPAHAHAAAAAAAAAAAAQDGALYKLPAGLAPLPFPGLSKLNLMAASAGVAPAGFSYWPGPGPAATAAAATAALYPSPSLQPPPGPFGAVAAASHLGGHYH
# In short: (§1)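 Each value of binding signal is a hexamer's read frequency for a factor divided by the same hexamer's frequency in the tag-only sample. Barcoded, bead-captured GST fusions of human transcription factors made in yeast were pooled with that sample and incubated with 200 nmole of a random double-stranded 16-mer DNA library in Tris/NaCl/DTT/glycerol buffer at room temperature for 30 min. Washing, 0.1% formaldehyde crosslinking, proximity ligation, PCR and Illumina NextSeq500 sequencing followed.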
# ETV5 = ETV5 (Homo sapiens, UniProt P41161 1-510); settings: protein: recombinant; tags: N-terminal GST; dsDNA, one strand shown
# In short: as §1
# HSF1 = HSF1 (Homo sapiens, UniProt Q00613 1-529); settings: protein: recombinant; tags: N-terminal GST; chain copies: 3; dsDNA, one strand shown
# In short: as §1
# SPIC = molecular target: T2, SPIC (Homo sapiens, UniProt Q8N5J4 1-248); settings: protein: recombinant; tags: N-terminal GST; dsDNA, one strand shown
# T2 sequence: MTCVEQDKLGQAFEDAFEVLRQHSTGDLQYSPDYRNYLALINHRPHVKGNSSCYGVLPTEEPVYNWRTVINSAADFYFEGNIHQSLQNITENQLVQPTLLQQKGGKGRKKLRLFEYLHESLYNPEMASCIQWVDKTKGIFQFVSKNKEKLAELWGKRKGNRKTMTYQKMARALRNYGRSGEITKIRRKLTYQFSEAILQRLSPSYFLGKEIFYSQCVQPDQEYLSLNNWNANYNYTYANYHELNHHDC
# In short: as §1
# ELF4 = ELF4 (Homo sapiens, UniProt Q99607 1-663); settings: protein: recombinant; tags: N-terminal GST; dsDNA, one strand shown
# In short: as §1
# ELK4 = molecular target: T3, ELK4 (Homo sapiens, UniProt P28324-2 1-405); settings: protein: recombinant; tags: N-terminal GST; dsDNA, one strand shown
# T3 sequence: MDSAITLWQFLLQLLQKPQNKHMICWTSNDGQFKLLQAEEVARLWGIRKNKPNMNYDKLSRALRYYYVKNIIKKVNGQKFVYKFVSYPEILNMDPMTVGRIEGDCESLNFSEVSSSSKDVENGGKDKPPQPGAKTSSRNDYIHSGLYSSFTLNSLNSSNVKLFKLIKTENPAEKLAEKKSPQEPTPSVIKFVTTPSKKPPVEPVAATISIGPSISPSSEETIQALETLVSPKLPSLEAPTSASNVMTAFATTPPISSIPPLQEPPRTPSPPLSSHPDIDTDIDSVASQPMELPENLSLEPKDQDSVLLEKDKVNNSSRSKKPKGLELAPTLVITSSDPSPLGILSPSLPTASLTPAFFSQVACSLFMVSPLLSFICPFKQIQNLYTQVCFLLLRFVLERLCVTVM
# In short: as §1
# ETV2 = molecular target: T4, ETV2 (Homo sapiens, UniProt O00321 1-342); settings: protein: recombinant; tags: N-terminal GST; dsDNA, one strand shown
# T4 sequence: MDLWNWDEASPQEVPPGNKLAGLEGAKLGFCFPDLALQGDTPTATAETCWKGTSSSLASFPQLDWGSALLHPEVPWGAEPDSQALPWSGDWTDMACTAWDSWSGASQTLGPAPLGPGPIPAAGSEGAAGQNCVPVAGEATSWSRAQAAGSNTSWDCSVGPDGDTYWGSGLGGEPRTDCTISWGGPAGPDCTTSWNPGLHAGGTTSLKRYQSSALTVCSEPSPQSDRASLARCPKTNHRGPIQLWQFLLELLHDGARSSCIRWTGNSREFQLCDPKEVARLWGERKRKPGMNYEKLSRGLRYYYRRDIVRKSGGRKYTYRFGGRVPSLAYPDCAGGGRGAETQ
# In short: as §1
# ELF3 = molecular target: T5, ELF3 (Homo sapiens, UniProt P78545 1-371); settings: protein: recombinant; tags: N-terminal GST; dsDNA, one strand shown
# T5 sequence: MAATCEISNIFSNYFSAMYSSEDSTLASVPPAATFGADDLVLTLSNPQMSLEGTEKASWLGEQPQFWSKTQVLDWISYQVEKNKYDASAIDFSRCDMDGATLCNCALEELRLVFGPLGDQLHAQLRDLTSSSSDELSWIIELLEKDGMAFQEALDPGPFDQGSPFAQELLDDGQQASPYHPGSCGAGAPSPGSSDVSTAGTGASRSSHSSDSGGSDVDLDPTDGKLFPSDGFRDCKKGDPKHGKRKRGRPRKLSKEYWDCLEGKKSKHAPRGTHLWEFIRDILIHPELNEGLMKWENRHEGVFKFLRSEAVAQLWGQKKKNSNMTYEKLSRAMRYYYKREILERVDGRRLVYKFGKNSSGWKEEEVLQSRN
# In short: as §1
# CRX = CRX (Homo sapiens, UniProt O43186 1-299); settings: protein: recombinant; tags: N-terminal GST; dsDNA, one strand shown
# In short: as §1
# Sequence of HSF1 (Q00613 whole entry): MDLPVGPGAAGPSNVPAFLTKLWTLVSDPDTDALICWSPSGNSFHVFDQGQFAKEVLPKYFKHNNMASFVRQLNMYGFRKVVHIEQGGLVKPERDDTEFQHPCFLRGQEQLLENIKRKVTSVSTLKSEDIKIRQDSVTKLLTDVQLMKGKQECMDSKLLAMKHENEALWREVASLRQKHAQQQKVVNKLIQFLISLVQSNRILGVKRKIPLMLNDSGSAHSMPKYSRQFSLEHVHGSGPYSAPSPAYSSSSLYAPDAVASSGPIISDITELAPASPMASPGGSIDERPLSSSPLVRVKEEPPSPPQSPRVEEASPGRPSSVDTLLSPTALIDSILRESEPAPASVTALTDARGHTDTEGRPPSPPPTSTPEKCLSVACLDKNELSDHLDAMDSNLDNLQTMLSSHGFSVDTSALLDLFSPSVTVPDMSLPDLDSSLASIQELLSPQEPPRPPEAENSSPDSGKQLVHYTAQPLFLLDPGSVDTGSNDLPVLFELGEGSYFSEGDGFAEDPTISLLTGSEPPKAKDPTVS
# Sequence of CRX (O43186 whole entry): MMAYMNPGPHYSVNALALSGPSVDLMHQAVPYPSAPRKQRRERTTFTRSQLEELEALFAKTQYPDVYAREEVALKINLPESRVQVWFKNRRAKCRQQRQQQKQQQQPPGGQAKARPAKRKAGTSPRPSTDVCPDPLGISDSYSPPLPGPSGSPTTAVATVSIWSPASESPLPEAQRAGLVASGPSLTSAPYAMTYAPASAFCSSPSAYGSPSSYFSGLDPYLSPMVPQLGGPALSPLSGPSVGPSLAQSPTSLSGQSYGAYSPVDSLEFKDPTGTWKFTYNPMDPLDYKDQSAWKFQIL
# Sequence of ELF4 (Q99607 whole entry): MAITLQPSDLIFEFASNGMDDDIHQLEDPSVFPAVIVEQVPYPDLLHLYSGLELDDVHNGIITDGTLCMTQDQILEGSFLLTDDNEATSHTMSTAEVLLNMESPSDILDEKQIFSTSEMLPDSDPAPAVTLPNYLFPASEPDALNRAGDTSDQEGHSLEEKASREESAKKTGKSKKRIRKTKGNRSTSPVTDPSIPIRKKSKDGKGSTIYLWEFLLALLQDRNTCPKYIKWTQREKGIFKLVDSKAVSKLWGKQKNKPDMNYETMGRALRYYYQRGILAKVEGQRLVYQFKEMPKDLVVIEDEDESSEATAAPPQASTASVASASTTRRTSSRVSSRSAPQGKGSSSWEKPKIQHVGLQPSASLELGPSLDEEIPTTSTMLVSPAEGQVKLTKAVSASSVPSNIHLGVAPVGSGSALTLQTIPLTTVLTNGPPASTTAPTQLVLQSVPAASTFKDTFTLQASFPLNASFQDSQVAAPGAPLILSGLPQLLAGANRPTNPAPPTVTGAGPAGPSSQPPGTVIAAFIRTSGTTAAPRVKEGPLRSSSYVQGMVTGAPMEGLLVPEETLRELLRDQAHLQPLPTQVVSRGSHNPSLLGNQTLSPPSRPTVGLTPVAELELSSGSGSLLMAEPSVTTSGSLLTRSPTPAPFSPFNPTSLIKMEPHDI
# Sequence of ETV5 (P41161 whole entry): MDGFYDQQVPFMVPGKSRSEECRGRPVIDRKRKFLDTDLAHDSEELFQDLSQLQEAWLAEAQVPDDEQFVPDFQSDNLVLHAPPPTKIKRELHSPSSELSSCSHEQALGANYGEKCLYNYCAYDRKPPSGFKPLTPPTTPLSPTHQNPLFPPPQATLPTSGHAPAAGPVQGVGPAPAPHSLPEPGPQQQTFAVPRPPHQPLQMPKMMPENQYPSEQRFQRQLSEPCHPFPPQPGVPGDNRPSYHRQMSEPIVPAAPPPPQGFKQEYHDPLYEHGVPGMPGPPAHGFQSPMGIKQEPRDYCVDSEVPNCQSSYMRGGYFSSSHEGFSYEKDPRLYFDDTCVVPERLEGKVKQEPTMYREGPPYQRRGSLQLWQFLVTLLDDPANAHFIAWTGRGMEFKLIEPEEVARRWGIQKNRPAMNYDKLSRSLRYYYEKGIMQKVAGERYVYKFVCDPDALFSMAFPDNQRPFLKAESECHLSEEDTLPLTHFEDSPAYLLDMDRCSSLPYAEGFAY
sequence,measurement,setting,value
CCGAGC,binding signal,FEV,"1.18 fold enrichment (6-mer frequency, TF over GST control)"
same,binding signal,ETV5,"1.14 fold enrichment (6-mer frequency, TF over GST control)"
same,binding signal,HSF1,"1.13 fold enrichment (6-mer frequency, TF over GST control)"
same,binding signal,SPIC,"1.26 fold enrichment (6-mer frequency, TF over GST control)"
same,binding signal,ELF4,"1.09 fold enrichment (6-mer frequency, TF over GST control)"
same,binding signal,ELK4,"1.09 fold enrichment (6-mer frequency, TF over GST control)"
same,binding signal,ETV2,"1.35 fold enrichment (6-mer frequency, TF over GST control)"
same,binding signal,ELF3,"1.23 fold enrichment (6-mer frequency, TF over GST control)"
same,binding signal,CRX,"1.01 fold enrichment (6-mer frequency, TF over GST control)"

# Reference: publication PMC7862700, “An all-to-all approach to the identification of sequence-specific readers for epigenetic DNA modifications on cytosine”
